Laboratory results: PubChem BioAssay (NCI)
This is part of a sample that, as a whole, favours compounds with a hit. Of some 83,000 tested, about 20% had one in any assay.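 Interpretation: 100, growth as untreated; towards 0, rising growth inhibition; 0, no net growth; 0 to -100, cell death. Compounds scoring below 10 were considered active.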 Values without a mark were called inactive. Activity calls are given as the source filed them.

System: NCI-H23 lung
Assay: NCI-60 one-dose screen, 48 h (100 = growth as untreated, 0 = no growth, -100 = all killed)
Conditions: 10 µM unless noted

With `COc1ccc2nc(-c3ccc(Cl)cc3)cc(-c3nnc(SCC(=O)Nc4ccc(/C(C)=N\O)cc4)o3)c2c1` the growth was 2.74% (active).
`CCN1CCC[C@H]1c1cc(O)c2c(c1OC)C[C@H]1C[C@H]3[C@H](N)C(=O)C(C(N)=O)=C(O)[C@@]3(O)C(=O)C1=C2O` was tested, and the growth was -16.7% (active).
`O=C(O)COc1ccc2c(=O)c3sc4c(=O)c5ccccc5c(=O)c4c3c(=O)c2c1` was tested, and the growth was -39.6% (active).

Going from `C/C(=C\c1cnc(C)s1)[C@@H]1C[C@@H]2O[C@@H]2CCC[C@H](C)[C@H](O)[C@@H](C)C(=O)C(C)(C)[C@@H](O)CC(=O)O1` to `C#C[C@@]1(O)[C@@H](CO)O[C@@H](n2cnc3c(-c4ccccc4)ncnc32)[C@@H]1O`, the growth rises from 31.7% to 101%.

Compared with `O=C(/C(=C\c1c(-c2ccccc2)[nH]c2ccccc12)S(=O)(=O)c1ccccc1)c1ccccc1`, `O=C(Nc1nc(-c2ccccc2)cs1)c1cc(-c2ccc(Br)cc2)nc2ccccc12` is higher in growth: 47.9% for the first, 51.6% for the second.

Going from `O=c1[nH]c(-c2cccc(F)c2)cc2cc(F)ccc12` to `O=C1NCc2ccc3c(-c4cccc(Cl)c4)c[nH]c3c21`, the growth falls from 45.9% to 35.5%.

First: O=C1CS/C(=N/c2nnc(-c3ccc(O)cc3)s2)N1
Second: O=C1Nc2ccc(Cl)cc2/C1=N/c1nc(-c2ccc(F)cc2)cs1
The growth of the first is higher: 90% for the first, 44% for the second.

Compared with `C[C@H](Oc1cc(-c2cnn(C3CCNCC3)c2)cnc1N)c1c(Cl)ccc(F)c1Cl`, `CCOC(=O)c1cnn(-c2nc(-c3ccc(F)cc3)c(C#N)c(N3CCOCC3)n2)c1N` is higher in growth: 71.6% for the first, 103% for the second.

Going from `COCCOCCOCc1n(Cc2ccc3ccccc3n2)c2ccccc2[n+]1Cc1ccc2ccccc2n1` to `COC(=O)c1cncc(C(=O)Nc2ccc(-n3cnc4ccccc43)cc2)c1`, the growth rises from 12.7% to 102%.

Compared with `CC(=O)c1c(OCC#N)ccc2c(C)cc(=O)oc12`, `CCOC(=O)C1=C(C)n2nc(CC#N)c(C#N)c2NC1c1ccc(Cl)cc1` (centres undefined) is lower in growth: 109% for the first, 86.3% for the second.

Going from `CN(CCC#N)C(=O)Nc1ccccc1` to `Nc1c(C(=O)Nc2ccccc2)sc2nc3c(cc12)CN(C(=O)OCc1ccccc1)CC3`, the growth falls from 101% to 62.6%.

Compared with `C#Cc1ccccc1NC(=O)c1sc2nc3c(cc2c1N)CCCCC3`, `Nc1c(C(=O)Nc2ccccn2)sc2nc3c(cc12)CCCC3` is lower in growth: 88% for the first, 69% for the second.

Compared with `COCCOC(=O)COc1ccc(OC)cc1`, `COc1ccc(C(C)c2cc(OC)c(OC)c(OC)c2)cc1` (centres undefined) is lower in growth: 105% for the first, 28.9% for the second.

Going from `COc1cc(NCC(=O)Nc2cc(Nc3ccc(C)cc3)ncn2)c(Cl)c(OC)c1Cl` to `COc1ccc(Nc2nc(SCC(C)C)nc(-c3ccc(F)cc3)c2C#N)cc1`, the growth falls from 91.7% to 79.1%.

First: COc1ccc2oc(=O)cc(-c3c(C#N)c(N)n4nc(N)c(C#N)c4c3C#N)c2c1
Second: COc1ccc(C2=NN(c3ccc(S(N)(=O)=O)cc3)C(c3ccc(Cl)cc3)C2)c(O)c1 (centres undefined)
The growth of the first is higher: 102% for the first, 63.7% for the second.

Going from `O=C1NC(SCc2ccc(F)cc2)=N/C1=C/c1cccc(OCc2ccc(Cl)cc2)c1` to `Cc1cc(Nc2nc(SCc3ccc(C(=O)Nc4ccc(F)cc4N)cc3)nn3cccc23)n[nH]1`, the growth falls from 57.6% to 42.8%.

Compared with `COC(=O)/C=C1\SC(=Nc2ccc(F)cc2)N(CCc2c[nH]c3ccccc23)C1=O`, `COc1ccc(-n2nc(C(=O)NCC(=O)O)nc2-c2ccccc2)cc1` is higher in growth: 85.3% for the first, 107% for the second.

Compared with `Cc1cc(O)cc(O)c1N=NC1=NCCS1`, `O=C(CN1N=C(c2ccc(F)cc2)CCC1=O)Nc1nccs1` is higher in growth: 98% for the first, 103% for the second.

Going from `CNc1cccc2c1C(=O)c1cccc(N)c1C2=O` to `CN1C(=O)c2cc(Cl)nc3c(NC(=O)c4cccc(Cl)c4)c(Cl)c(NC(=O)c4cccc(Cl)c4)c1c23`, the growth falls from 76.3% to 18.7%.

Going from `O=S(=O)(Nc1nccs1)c1ccc(Nc2nc(-c3ccncc3)cs2)cc1` to `OCCNc1nc(NCCO)nc(Nc2ccc(C3=NN(c4cc(Cl)cc(Cl)c4)C(c4ccc(Cl)cc4)C3)cc2)n1` (centres undefined), the growth falls from 108% to 29.1%.

System: NCI-H226 lung
Assay: as above
Conditions: 10 µM unless noted

Going from `COc1ccc2nc(-c3ccc(Cl)cc3)cc(-c3nnc(SCC(=O)Nc4ccc(/C(C)=N\O)cc4)o3)c2c1` to `COc1ccc(C2=NN(c3ccc(S(N)(=O)=O)cc3)C(c3ccc(Cl)cc3)C2)c(O)c1` (centres undefined), the growth rises from 22.8% to 84.6%.

First: C/C(=C\c1cnc(C)s1)[C@@H]1C[C@@H]2O[C@@H]2CCC[C@H](C)[C@H](O)[C@@H](C)C(=O)C(C)(C)[C@@H](O)CC(=O)O1
Second: C#C[C@@]1(O)[C@@H](CO)O[C@@H](n2cnc3c(-c4ccccc4)ncnc32)[C@@H]1O
The growth of the first is lower: 85.3% for the first, 104% for the second.

Compared with `O=C(/C(=C\c1c(-c2ccccc2)[nH]c2ccccc12)S(=O)(=O)c1ccccc1)c1ccccc1`, `O=C(Nc1nc(-c2ccccc2)cs1)c1cc(-c2ccc(Br)cc2)nc2ccccc12` is lower in growth: 53.6% for the first, 46.3% for the second.

Compared with `O=c1[nH]c(-c2cccc(F)c2)cc2cc(F)ccc12`, `O=C1NCc2ccc3c(-c4cccc(Cl)c4)c[nH]c3c21` is lower in growth: 96.3% for the first, 89.6% for the second.

First: O=C1CS/C(=N/c2nnc(-c3ccc(O)cc3)s2)N1
Second: O=C1Nc2ccc(Cl)cc2/C1=N/c1nc(-c2ccc(F)cc2)cs1
The growth of the first is higher: 105% for the first, 75% for the second.

Compared with `C[C@H](Oc1cc(-c2cnn(C3CCNCC3)c2)cnc1N)c1c(Cl)ccc(F)c1Cl`, `CCOC(=O)c1cnn(-c2nc(-c3ccc(F)cc3)c(C#N)c(N3CCOCC3)n2)c1N` is lower in growth: 109% for the first, 92.1% for the second.

Compared with `COCCOCCOCc1n(Cc2ccc3ccccc3n2)c2ccccc2[n+]1Cc1ccc2ccccc2n1`, `COC(=O)c1cncc(C(=O)Nc2ccc(-n3cnc4ccccc43)cc2)c1` is higher in growth: 37.9% for the first, 89.6% for the second.

Compared with `CC(=O)c1c(OCC#N)ccc2c(C)cc(=O)oc12`, `CCOC(=O)C1=C(C)n2nc(CC#N)c(C#N)c2NC1c1ccc(Cl)cc1` (centres undefined) is lower in growth: 112% for the first, 81.8% for the second.

First: CN(CCC#N)C(=O)Nc1ccccc1
Second: Nc1c(C(=O)Nc2ccccc2)sc2nc3c(cc12)CN(C(=O)OCc1ccccc1)CC3
The growth of the first is higher: 106% for the first, 82.7% for the second.

Compared with `C#Cc1ccccc1NC(=O)c1sc2nc3c(cc2c1N)CCCCC3`, `Nc1c(C(=O)Nc2ccccn2)sc2nc3c(cc12)CCCC3` is lower in growth: 88.3% for the first, 82.8% for the second.

Going from `COCCOC(=O)COc1ccc(OC)cc1` to `COc1ccc(C(C)c2cc(OC)c(OC)c(OC)c2)cc1` (centres undefined), the growth falls from 97.3% to 80.2%.

Compared with `COc1cc(NCC(=O)Nc2cc(Nc3ccc(C)cc3)ncn2)c(Cl)c(OC)c1Cl`, `COc1ccc(Nc2nc(SCC(C)C)nc(-c3ccc(F)cc3)c2C#N)cc1` is lower in growth: 85.4% for the first, 75.1% for the second.

Going from `COc1ccc2oc(=O)cc(-c3c(C#N)c(N)n4nc(N)c(C#N)c4c3C#N)c2c1` to `COc1ccc(-n2nc(C(=O)NCC(=O)O)nc2-c2ccccc2)cc1`, the growth rises from 95.4% to 105%.

First: COC(=O)/C=C1\SC(=Nc2ccc(F)cc2)N(CCc2c[nH]c3ccccc23)C1=O
Second: O=C(O)COc1ccc2c(=O)c3sc4c(=O)c5ccccc5c(=O)c4c3c(=O)c2c1
The growth of the first is higher: 91.2% for the first, 28.6% for the second.

Compared with `Cc1cc(O)cc(O)c1N=NC1=NCCS1`, `O=C(CN1N=C(c2ccc(F)cc2)CCC1=O)Nc1nccs1` is lower in growth: 117% for the first, 110% for the second.

Going from `CNc1cccc2c1C(=O)c1cccc(N)c1C2=O` to `CN1C(=O)c2cc(Cl)nc3c(NC(=O)c4cccc(Cl)c4)c(Cl)c(NC(=O)c4cccc(Cl)c4)c1c23`, the growth falls from 82.4% to 23.6%.

Going from `O=S(=O)(Nc1nccs1)c1ccc(Nc2nc(-c3ccncc3)cs2)cc1` to `OCCNc1nc(NCCO)nc(Nc2ccc(C3=NN(c4cc(Cl)cc(Cl)c4)C(c4ccc(Cl)cc4)C3)cc2)n1` (centres undefined), the growth rises from 102% to 109%.

In the case of `Cc1cc(Nc2nc(SCc3ccc(C(=O)Nc4ccc(F)cc4N)cc3)nn3cccc23)n[nH]1`, the growth is reported as 51.6%.

With `O=C1NC(SCc2ccc(F)cc2)=N/C1=C/c1cccc(OCc2ccc(Cl)cc2)c1` the growth was -7.92% (active).
In the case of `CCN1CCC[C@H]1c1cc(O)c2c(c1OC)C[C@H]1C[C@H]3[C@H](N)C(=O)C(C(N)=O)=C(O)[C@@]3(O)C(=O)C1=C2O`, the growth is reported as 1.47% (active).
